Test systems include DU-145 prostate; K-562 leukemia; MALME-3M melanoma; MDA-MB-231 breast; RXF 393 renal; SF-268 CNS; SF-295 CNS; SF-539 CNS; UACC-257 melanoma; M14 melanoma; HCT-15 colon; HT29 colon; SNB-75 CNS; SNB-19 CNS; U251 CNS; PC-3 prostate; SK-MEL-5 melanoma; UACC-62 melanoma; LOX IMVI melanoma; SK-MEL-28 melanoma.
Common to all, as to assay: NCI-60 one-dose screen, 48 h (100 = growth as untreated, 0 = no growth, -100 = all killed)
Holding throughout (details): 10 µM unless noted

Molecules are shown by their SMILES. Compounds without any hit were thinned out: in the full panel of roughly 83,000, 20% have a hit.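 Step 1: grow cells in 96-well plates. Step 2: add test compound at a single concentration. Step 3: incubate 48 h. Step 4: record percent growth.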 A number with no mark means an inactive call. Active and inactive are the calls of the source. The calls were made as follows: active = growth percent below 10; inactive = the rest.

Take `C=C(C)[C@@H]1CC[C@]2(C(=O)NCCNCCNC(=O)OC(C)(C)C)CC[C@]3(C)[C@H](CC[C@@H]4[C@@]5(C)CCC(=O)C(C)(C)[C@@H]5CC[C@]43C)[C@@H]12`: the growth with DU-145 prostate was 53.5% [100 µM]; in the test on K-562 leukemia, 38.1% [100 µM]; with MALME-3M melanoma it was 64.3% [100 µM]; in the test on MDA-MB-231 breast, -33.8% [100 µM] (active); in the test on RXF 393 renal, 35.9% [100 µM]; in the test on SF-268 CNS, 49.8% [100 µM]. The growth was 32% [100 µM] in the test on SF-295 CNS; 50.1% [100 µM] in the test on SF-539 CNS; 36.9% [100 µM] in the test with UACC-257 melanoma; 54.1% [100 µM] with M14 melanoma; 50.4% [100 µM] in the test on HCT-15 colon; 23.7% [100 µM] in the test with HT29 colon. The growth in the test with SNB-75 CNS was 23.9% [100 µM]; in the test on SNB-19 CNS, 47.8% [100 µM]; in the test with U251 CNS, 27.9% [100 µM]; in the test with PC-3 prostate, 19.1% [100 µM]; with SK-MEL-5 melanoma it was -8.44% [100 µM] (active); with UACC-62 melanoma, 48.2% [100 µM]. Also, the growth is 39.6% [100 µM] in the test with LOX IMVI melanoma and 56.3% [100 µM] with SK-MEL-28 melanoma.

Turning to `COc1ccc(C(=O)CSc2nnc(-c3cc(-c4ccccc4)nc4ccccc34)o2)cc1`, the growth is 110% in the test on DU-145 prostate; 103% in the test on K-562 leukemia; 96.7% in the test on MALME-3M melanoma; 98.7% in the test with MDA-MB-231 breast; 122% in the test with RXF 393 renal; 100% in the test with SF-268 CNS. The growth in the test with SF-295 CNS was 102%; in the test on SF-539 CNS it was 106%; in the test with UACC-257 melanoma, 105%; with M14 melanoma it was 105%; with HCT-15 colon, 103%; in the test on HT29 colon, 113%. The growth in the test with SNB-75 CNS is 102%; in the test with SNB-19 CNS, 94.3%; in the test with U251 CNS, 103%; in the test with PC-3 prostate it was 105%; in the test with SK-MEL-5 melanoma, 105%; in the test on UACC-62 melanoma it was 98%. The growth in the test with LOX IMVI melanoma was 101%; in the test on SK-MEL-28 melanoma it was 109%.

Regarding `c1ccc(-c2n[nH]c(-c3ccccn3)n2)nc1`, the growth is 133% in the test on DU-145 prostate; 104% in the test on K-562 leukemia; 107% with MALME-3M melanoma; 116% with MDA-MB-231 breast; 95.7% in the test on RXF 393 renal; 140% in the test with SF-268 CNS. For the same compound, the growth with SF-295 CNS was 98.1%; in the test on SF-539 CNS, 106%; in the test with UACC-257 melanoma, 106%; in the test with M14 melanoma it was 111%; in the test with HCT-15 colon, 96.4%; in the test on HT29 colon it was 108%. The growth with SNB-75 CNS is 101%; in the test with SNB-19 CNS, 99.5%; in the test with U251 CNS, 110%; with PC-3 prostate, 94.4%; in the test with SK-MEL-5 melanoma it was 102%; in the test with UACC-62 melanoma, 104%. The growth in the test with LOX IMVI melanoma is 115%; in the test with SK-MEL-28 melanoma, 149%.

As to `Cc1nc(Cl)cc(N(c2cc(Cl)nc(C)n2)c2ncc(C(=O)Nc3c(C)cccc3Cl)s2)n1`, the growth in the test with DU-145 prostate was 76.5%; in the test with K-562 leukemia it was 6.72% (active); with MALME-3M melanoma, 62.5%; with MDA-MB-231 breast, 24%; in the test on RXF 393 renal, 3.03% (active); in the test on SF-268 CNS, 47%. Also, the growth in the test with SF-295 CNS is 50.4%; in the test on SF-539 CNS it was 38.9%; with UACC-257 melanoma it was 79.6%; with M14 melanoma, 79.6%; in the test with HCT-15 colon it was 59.4%; in the test with HT29 colon it was 20.4%. For the same compound, the growth in the test with SNB-75 CNS was -30.3% (active); in the test on SNB-19 CNS, 72.9%; in the test with U251 CNS, 54.6%; in the test on PC-3 prostate, 32.4%; in the test on SK-MEL-5 melanoma, 46.2%; in the test on UACC-62 melanoma, 53.3%. Further, the results for the growth in the test with LOX IMVI melanoma and in the test on SK-MEL-28 melanoma were 14.2% and 78%, respectively.

`CN(C)c1ccc(-c2ccc(-c3ccc(C(=N)N)cc3)s2)cc1`: the growth with DU-145 prostate was -88.4% (active); in the test with K-562 leukemia it was -4.45% (active); in the test on MALME-3M melanoma, 88.1%; in the test on MDA-MB-231 breast, -29.6% (active); in the test on RXF 393 renal, 54.3%; in the test with SF-268 CNS it was 82.9%. In addition, the growth is 102% with SF-295 CNS; 89.9% in the test on SF-539 CNS; 104% with UACC-257 melanoma; 99.8% in the test with M14 melanoma; -74.6% (active) with HCT-15 colon; -65.6% (active) in the test on HT29 colon. Also, the growth was 97.6% with SNB-75 CNS; -70.2% (active) in the test on SNB-19 CNS; -86.8% (active) in the test with U251 CNS; -91.6% (active) with PC-3 prostate; 74.3% in the test on SK-MEL-5 melanoma; 37.1% in the test on UACC-62 melanoma. The values for the growth in the test on LOX IMVI melanoma and in the test with SK-MEL-28 melanoma were 12.7% and 94.1%, respectively.

Consider `O=C(Nc1cc(-c2cccnc2)nc(NCCCN2CCOCC2)n1)c1cc(Br)cc(C(F)(F)F)c1`, for which the growth in the test with DU-145 prostate is 82.6%; in the test on K-562 leukemia it was 8.84% (active); in the test with MALME-3M melanoma, -7.83% (active); in the test with MDA-MB-231 breast, 32.7%; in the test with RXF 393 renal, 52.8%; with SF-268 CNS, 60.9%. In addition, the growth is -22.8% (active) in the test with SF-295 CNS; 66.5% with SF-539 CNS; -27.1% (active) in the test with UACC-257 melanoma; -72.1% (active) in the test with M14 melanoma; 6.87% (active) with HCT-15 colon; 8.99% (active) with HT29 colon. In addition, the growth was 72.1% in the test on SNB-75 CNS; 69.6% with SNB-19 CNS; 33.1% in the test on U251 CNS; 57.7% in the test on PC-3 prostate; 3.78% (active) in the test with SK-MEL-5 melanoma; -6.13% (active) with UACC-62 melanoma. Moreover, the growth in the test with LOX IMVI melanoma was -16.8% (active); with SK-MEL-28 melanoma it was -49.8% (active).

As for `Fc1cc2[nH]ncc2c2c3c(c(-c4cn[nH]c4C(F)(F)F)nc12)C1CCC3C1` (stereo not given), the growth with DU-145 prostate is 4.96% (active); with K-562 leukemia, 19.4%; with MALME-3M melanoma, 9.41% (active); with MDA-MB-231 breast it was -5.18% (active); in the test on RXF 393 renal it was -89.8% (active); in the test with SF-268 CNS, 3.13% (active). Besides, the growth in the test on SF-295 CNS was 8.79% (active); in the test with SF-539 CNS it was -32.4% (active); in the test with UACC-257 melanoma it was 0.635% (active); with M14 melanoma, -6.09% (active); in the test with HCT-15 colon it was 9.48% (active); in the test on HT29 colon, 13%. The growth in the test with SNB-75 CNS was -4.22% (active); in the test with SNB-19 CNS it was 10.1%; in the test with U251 CNS it was 4.85% (active); in the test on PC-3 prostate, 14%; with SK-MEL-5 melanoma, -28.8% (active); in the test on UACC-62 melanoma, -18.5% (active). The growth was 0.44% (active) in the test with LOX IMVI melanoma and -0.348% (active) in the test with SK-MEL-28 melanoma.

Values taken from PubChem BioAssay (NCI).
